Inconclusive results are not listed. Activity calls are given as the source filed them.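 How the source made its calls, unless noted: active means normalized viability below 100% at a tested concentration; inactive means the rest.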
How the values were obtained:
[1] = viability loss in pontine glioma line – cell-based, SU-DIPG-XVII, MIPE5.0, CellTiter-Glo, qHTS, dose response (AID 1347060; cut-off not given, nearly all actives have AC50 up to about 26 µM;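 on AC50: cells exposed to compound for 48 hours before viability readout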); conditions: CellTiter-Glo ATP luminescence
[2] = viability loss in pontine glioma line – cell-based, SU-DIPG-XIII, MIPE4.0, CellTiter-Glo, qHTS, dose response (AID 1347061; cut-off not given, nearly all actives have AC50 up to about 37 µM;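 further: cells exposed to compound for 48 hours before readout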); conditions: CellTiter-Glo ATP luminescence
[3] = viability loss in pontine glioma line – cell-based, JHH-DIPG-1, MIPE4.0, CellTiter-Glo, qHTS, dose response (AID 1347062; cut-off not given, nearly all actives have AC50 up to about 27 µM;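 on AC50: cells exposed to compound for two days before readout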); conditions: JHH-DIPG-1 viability, CellTiter-Glo ATP luminescence
[4] = viability loss in pontine glioma line – cell-based, SU-DIPG-XIII, MIPE5.0, CellTiter-Glo, qHTS, dose response (AID 1347064; cut-off not given, nearly all actives have AC50 up to about 23 µM;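 on AC50: cells exposed to compound for 48 hours before the viability read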); conditions: CellTiter-Glo ATP luminescence
[5] = viability loss in pontine glioma line – cell-based, SU-DIPG-XXV, MIPE5.0, CellTiter-Glo, qHTS, dose response (AID 1347065; cut-off not given, nearly all actives have AC50 up to about 26 µM;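 further: cells exposed to compound for 48 hours before ATP readout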); conditions: CellTiter-Glo ATP luminescence
[6] = growth inhibition of DIPG cells – cell-based, MIPE4.0 library, CellTiter-Glo luminescence, qHTS (AID 1347066; cut-off not given, nearly all actives have AC50 up to about 30 µM;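 further: cells exposed to compound for 48 hours before readout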); conditions: SU-DIPG-VI viability, CellTiter-Glo ATP luminescence
[7] = JHH-DIPG-1 glioma cell viability, MIPE5.0 library, CellTiter-Glo luminescence, qHTS (AID 1347067; cut-off not given, nearly all actives have AC50 up to about 26 µM;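 further: cells exposed to compound for 48 hours before readout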); conditions: JHH-DIPG-1 glioma viability, CellTiter-Glo ATP luminescence
[8] = growth inhibition of DIPG cells – cell-based, MIPE5.0 library, qHTS (AID 1347068; cut-off not given, nearly all actives have IC50 up to about 30 µM); conditions: SU-DIPG-XXV viability
[9] = viability loss with induced miR-34 in A549 – imaging, A549 dox-inducible miR-34, nuclei and caspase counts, primary screen (AID 1347080;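 active means compounds whose cell count with miR-34 switched on is under 0.7 times the count with it off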); conditions: A549 miR-34 inducible, Hoechst nuclei count, 48 h
[10] = compounds altering HSF1 focus formation in cells – imaging, Selleck Cancer Library (AID 1347162; in the data active means plate-normalised HSF1 focus index below about 0.46); conditions: human cells, HSF1 nuclear foci imaging, at 10 µM; SSMD: measured here: HSF1 foci SSMD mean; cell count: measured here: cell number; plate-normalised HSF1 focus index: stronger effect = lower value
[11] = MELAS cybrid and Rieske KO viability enhancers – cell-based, MELAS cybrids, Rieske KO mouse fibroblasts, CellTiter-Glo, primary screen (AID 1508586;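 active means mean z-score across replicates of 1.96 or higher in either the MELAS or the Rieske mutant cell line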;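 further: z relative to plate mean and SD of compound and empty wells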); conditions: low glucose
[12] = drug combination growth inhibition, ovarian cancer – cell-based, oncology-focused library, rucaparib conditional, profiling panel (AID 1508598); conditions: patient-derived ovarian cancer cells, CellTiter-Glo viability, 144 h, stronger effect = lower value
[13] = stronger effect = lower value, cell number ratio, induced over uninduced
[14] = measured here: relative caspase fold change +Dox/-Dox
[15] = measured here: total cells with miR-34 induction, stronger effect = lower value
[16] = measured here: total cells without miR-34 induction
[17] = MELAS cybrid survival, CellTiter-Glo 48 h, stronger effect = higher value
[18] = Rieske KO mouse fibroblast survival, CellTiter-Glo 72 h
[19] = at 0.000305 µM, OCI-C5x cells, with rucaparib 10 µM, 100% = cells with rucaparib alone
[20] = at 0.000305 µM, OCI-C5x cells, without rucaparib
[21] = at 0.000305 µM, OCI-P5x cells, with rucaparib 20 µM, 100% = cells with rucaparib alone
[22] = at 0.000305 µM, OCI-P5x cells, without rucaparib
[23] = at 0.00122 µM, OCI-C5x cells, with rucaparib 10 µM, 100% = cells with rucaparib alone
[24] = at 0.00122 µM, OCI-C5x cells, without rucaparib
[25] = at 0.00122 µM, OCI-P5x cells, with rucaparib 20 µM, 100% = cells with rucaparib alone
[26] = at 0.00122 µM, OCI-P5x cells, without rucaparib
[27] = at 0.00488 µM, OCI-C5x cells, with rucaparib 10 µM, 100% = cells with rucaparib alone
[28] = at 0.00488 µM, OCI-C5x cells, without rucaparib
[29] = at 0.00488 µM, OCI-P5x cells, with rucaparib 20 µM, 100% = cells with rucaparib alone
[30] = at 0.00488 µM, OCI-P5x cells, without rucaparib
[31] = at 0.0195 µM, OCI-C5x cells, with rucaparib 10 µM, 100% = cells with rucaparib alone
[32] = at 0.0195 µM, OCI-C5x cells, without rucaparib
[33] = at 0.0195 µM, OCI-P5x cells, with rucaparib 20 µM, 100% = cells with rucaparib alone
[34] = at 0.0195 µM, OCI-P5x cells, without rucaparib
[35] = at 0.0781 µM, OCI-C5x cells, with rucaparib 10 µM, 100% = cells with rucaparib alone
[36] = at 0.0781 µM, OCI-C5x cells, without rucaparib
[37] = at 0.0781 µM, OCI-P5x cells, with rucaparib 20 µM, 100% = cells with rucaparib alone
[38] = at 0.0781 µM, OCI-P5x cells, without rucaparib
[39] = at 0.313 µM, OCI-C5x cells, with rucaparib 10 µM, 100% = cells with rucaparib alone
[40] = at 0.313 µM, OCI-C5x cells, without rucaparib
[41] = at 0.313 µM, OCI-P5x cells, with rucaparib 20 µM, 100% = cells with rucaparib alone
[42] = at 0.313 µM, OCI-P5x cells, without rucaparib
[43] = at 1.25 µM, OCI-C5x cells, with rucaparib 10 µM, 100% = cells with rucaparib alone
[44] = at 1.25 µM, OCI-C5x cells, without rucaparib
[45] = at 1.25 µM, OCI-P5x cells, with rucaparib 20 µM, 100% = cells with rucaparib alone
[46] = at 1.25 µM, OCI-P5x cells, without rucaparib
[47] = at 5 µM, OCI-C5x cells, with rucaparib 10 µM, 100% = cells with rucaparib alone
[48] = at 5 µM, OCI-C5x cells, without rucaparib
[49] = at 5 µM, OCI-P5x cells, with rucaparib 20 µM, 100% = cells with rucaparib alone
[50] = at 5 µM, OCI-P5x cells, without rucaparib

COc1nc(C)cnc1NS(=O)(=O)c1cccnc1-c1ccc(-c2nnco2)cc1
active: viability [12, 27] 98.1% | viability [12, 43] 97.7% | viability [12, 49] 99%
8060: cell count [9, 15]
0.943: fold change [9, 14]
7220: cell count [10]
8800: cell count [9, 16]
0.676: z-score [11, 18]
2.08: SSMD [10]
inactive: outcome [1] | outcome [2] | outcome [3] | outcome [4] | outcome [5] | outcome [6] | outcome [7] | outcome [8] | fold change [9, 13] 0.916 | plate-normalised HSF1 focus index [10] 1.13 | z-score [11, 17] -0.393 | viability [12, 19] 110% | viability [12, 20] 112% | viability [12, 21] 102% | viability [12, 22] 109% | viability [12, 23] 108% | viability [12, 24] 117% | viability [12, 25] 106% | viability [12, 26] 109% | viability [12, 28] 114% | viability [12, 29] 104% | viability [12, 30] 109% | viability [12, 31] 111% | viability [12, 32] 110% | viability [12, 33] 100% | viability [12, 34] 108% | viability [12, 35] 103% | viability [12, 36] 113% | viability [12, 37] 104% | viability [12, 38] 110% | viability [12, 39] 105% | viability [12, 40] 112% | viability [12, 41] 103% | viability [12, 42] 108% | viability [12, 44] 112% | viability [12, 45] 104% | viability [12, 46] 111% | viability [12, 47] 106% | viability [12, 48] 116% | viability [12, 50] 106%

Cc1ccc(NC(=O)c2cccc(C(C)(C)C#N)c2)cc1Nc1ccc2ncn(C)c(=O)c2c1
inactive: outcome [6] | fold change [9, 13] 0.944 | plate-normalised HSF1 focus index [10] 1.12 | z-score [11, 17] 0.493 | viability [12, 19] 126% | viability [12, 20] 104% | viability [12, 23] 129% | viability [12, 24] 115% | viability [12, 25] 107% | viability [12, 27] 128% | viability [12, 28] 109% | viability [12, 29] 107% | viability [12, 31] 116% | viability [12, 32] 124% | viability [12, 33] 109% | viability [12, 35] 115% | viability [12, 36] 121% | viability [12, 39] 112% | viability [12, 40] 125% | viability [12, 43] 108% | viability [12, 44] 127% | viability [12, 47] 127% | viability [12, 48] 140%
3.15: SSMD [10]
1.09: fold change [9, 14]
7560: cell count [10]
6180: cell count [9, 16]
5830: cell count [9, 15]
-1.35: z-score [11, 18]
active: AC50 [1] 2.09 µM | AC50 [2] 4.18 µM | AC50 [3] 5.9 µM | AC50 [4] 1.48 µM | AC50 [5] 7.42 µM | AC50 [7] 0.934 µM | viability [12, 21] 95.5% | viability [12, 22] 90.4% | viability [12, 26] 95.5% | viability [12, 30] 99.1% | viability [12, 34] 95% | viability [12, 37] 84.1% | viability [12, 38] 82.8% | viability [12, 41] 68.7% | viability [12, 42] 85.5% | viability [12, 45] 73.2% | viability [12, 46] 81.8% | viability [12, 49] 67.4% | viability [12, 50] 22.1%

Source: PubChem BioAssay
